Measurements as given in PubChem BioAssay (NCATS).
Results filed as inconclusive are left out. Entries that show only a call come without a potency. Unmarked numbers belong to inactive results. The source made the active and inactive calls. Calls follow the shape of the dose curve; as a rule, active = well fitted inhibition curve with a large enough effect; inconclusive = small, poorly fitted or top-dose-only effect; inactive = flat fitted curve, though single readings scatter. Where a SMILES comes first, the peptide text is derived from it. Bridges are numbered along the chain shown (N, C = ends). [ ]: non-standard residue; d: D form. hArg = N=C(N)NCCCC[C@H](N)C(=O)O; Mpa = O=C(O)CCS

Legend:
P94_40 = experiment: qHTS profiling for inhibitors of Plasmodium falciparum proliferation (AID 504749); also: potency is read from the fitted curve at half-maximal effect; conditions: P. falciparum in erythrocytes, SYBR Green DNA, 72 h; series mostly up to 28.7 µM
Outline: (§1)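 Readout was DNA-dye fluorescence from lysed cultures, ex 485/em 535 nm. Parasitized red cells had grown 72 h with compound; data scaled between 0.29 uM artemisinin and DMSO wells and corrected using vehicle-only plates.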

PAD = experiment: as above; conditions: P. falciparum in erythrocytes, SYBR Green DNA, 72 h; series mostly up to 28.7 µM
Outline: as §1

PC15 = experiment: as above; conditions: P. falciparum in erythrocytes, SYBR Green DNA, 72 h; series mostly up to 28.7 µM
Outline: as §1

PC26 = experiment: as above; conditions: P. falciparum in erythrocytes, SYBR Green DNA, 72 h; series mostly up to 28.7 µM
Outline: as §1

PC49 = experiment: as above; conditions: P. falciparum in erythrocytes, SYBR Green DNA, 72 h; series mostly up to 28.7 µM
Outline: as §1

SC27B = experiment: as above; conditions: P. falciparum in erythrocytes, SYBR Green DNA, 72 h; series mostly up to 28.7 µM
Outline: as §1

TAB109 = experiment: as above; conditions: P. falciparum in erythrocytes, SYBR Green DNA, 72 h; series mostly up to 28.7 µM
Outline: as §1

TAB113 = experiment: as above; conditions: P. falciparum in erythrocytes, SYBR Green DNA, 72 h; series mostly up to 28.7 µM
Outline: as §1

TAB165 = experiment: as above; conditions: P. falciparum in erythrocytes, SYBR Green DNA, 72 h; series mostly up to 28.7 µM
Outline: as §1

CRL-7250 = normal cell line; experiment: Cytotoxic Profiling of Annotated Libraries Using Quantitative High-Throughput Screening (AID 1296008); conditions: Five cell lines viability, CellTiter-Glo ATP luminescence, 48-72 h; hits give low values
Outline: (§2)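 Cells exposed to compounds for 48 or 72 hr at 37 degrees Celsius. Viability read as ATP-coupled luminescence with CellTiter-Glo after 10 min at room temperature.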

HEK293 = experiment: as above; conditions: Five cell lines viability, CellTiter-Glo ATP luminescence, 48-72 h; hits give low values
Outline: as §2

HaCat [1] = experiment: as above; conditions: Five cell lines viability, CellTiter-Glo ATP luminescence, 48-72 h; hits give low values
Outline: as §2

KB-3-1 = experiment: as above; conditions: Five cell lines viability, CellTiter-Glo ATP luminescence, 48-72 h, hits give low values
Outline: as §2

NIH3T3 = experiment: as above; conditions: Five cell lines viability, CellTiter-Glo ATP luminescence, 48-72 h; hits give low values
Outline: as §2

HACAT [2] = experiment: qHTS assay to identify novel small-molecules to repurpose for Merkel cell carcinoma treatment (AID 1296009); conditions: MCC and control cell lines, CellTiter-Glo viability, 72 h; at 44.8 µM (top of the series) unless noted
Outline: (§3)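 Cells were incubated with compound for 72 hr at 37 degree celsius before CellTiter-Glo addition. Luminescence was normalized with no-cell wells as full cytotoxicity and DMSO as baseline.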

MCC-13 = experiment: as above; conditions: MCC and control cell lines, CellTiter-Glo viability, 72 h; series mostly up to 46 µM
Outline: as §3

MCC-26 = experiment: as above; conditions: MCC and control cell lines, CellTiter-Glo viability, 72 h; series mostly up to 46 µM
Outline: as §3

MKL-1 = experiment: as above; conditions: MCC and control cell lines, CellTiter-Glo viability, 72 h; series mostly up to 46 µM
Outline: as §3

W2 = experiment: qHTS profiling for inhibitors of Plasmodium falciparum proliferation (AID 504749); also: potency is read from the fitted curve at half-maximal effect; conditions: P. falciparum in erythrocytes, SYBR Green DNA, 72 h; series mostly up to 28.7 µM
Outline: as §1
Also: nearly all actives have a fitted effect of over 60% in size.

## C=CCSCC1Nc2cc(Cl)c(S(N)(=O)=O)cc2S(=O)(=O)N1 (stereo not given)
P94_40
  Potency: inactive
PAD
  Potency: inactive
PC15
  Potency: inactive
PC26
  Potency: inactive
PC49
  Potency: inactive
SC27B
  Potency: inactive
TAB109
  Potency: inactive
TAB113
  Potency: inactive
TAB165
  Potency: inactive
CRL-7250
  max response: -2.06%
HEK293
  max response: 2.45%
HaCat [1]
  outcome: inactive
KB-3-1
  max response: -3.75%
NIH3T3
  max response: 4.06%
HACAT [2]
  outcome: inactive
MCC-13
  outcome: inactive
MCC-26
  outcome: inactive
MKL-1
  outcome: inactive

## CC(=O)N[C@@H](Cc1ccc(O)cc1)C(=O)O
P94_40
  Potency: inactive
PAD
  Potency: inactive
PC15
  Potency: inactive
PC26
  Potency: inactive
PC49
  Potency: inactive
SC27B
  Potency: inactive
TAB109
  Potency: inactive
TAB113
  Potency: inactive
TAB165
  Potency: inactive
CRL-7250
  max response: -1.56%
HEK293
  max response: -2.21%
HaCat [1]
  outcome: inactive
KB-3-1
  max response: -4.16%
NIH3T3
  max response: -2.52%
HACAT [2]
  outcome: inactive
MCC-13
  outcome: inactive
MCC-26
  outcome: inactive
MKL-1
  outcome: inactive

## CCCCCCCC(=O)OCC(COC(=O)CCCCCCC)OC(=O)CCCCCCC
P94_40
  Potency: inactive
PAD
  Potency: inactive
PC15
  Potency: inactive
PC26
  Potency: inactive
PC49
  Potency: inactive
SC27B
  Potency: inactive
TAB109
  Potency: inactive
TAB113
  Potency: inactive
TAB165
  Potency: inactive
CRL-7250
  max response: -3.96%
HEK293
  max response: 1.52%
HaCat [1]
  outcome: inactive
KB-3-1
  max response: -1.81%
NIH3T3
  max response: 4.46%
HACAT [2]
  outcome: inactive
MCC-13
  outcome: inactive
MCC-26
  outcome: inactive
MKL-1
  outcome: inactive

## NS(=O)(=O)c1ccc(C(=O)O)cc1
P94_40
  Potency: inactive
PAD
  Potency: inactive
PC15
  Potency: inactive
PC26
  Potency: inactive
PC49
  Potency: inactive
SC27B
  Potency: inactive
TAB109
  Potency: inactive
TAB113
  Potency: inactive
TAB165
  Potency: inactive
W2
  Potency: inactive
CRL-7250
  max response: -10.9%
HEK293
  max response: -0.608%
HaCat [1]
  outcome: inactive
KB-3-1
  max response: 9.5%
NIH3T3
  max response: 1.17%
HACAT [2]
  outcome: inactive
MCC-13
  outcome: inactive
MCC-26
  outcome: inactive
MKL-1
  outcome: inactive

## O=C(O)c1ccc[n+]([O-])c1
P94_40
  Potency: inactive
PAD
  Potency: inactive
PC15
  Potency: inactive
PC26
  Potency: inactive
PC49
  Potency: inactive
SC27B
  Potency: inactive
TAB109
  Potency: inactive
TAB113
  Potency: inactive
TAB165
  Potency: inactive
W2
  Potency: inactive
CRL-7250
  outcome: inactive
HEK293
  max response: -0.144%
HaCat [1]
  outcome: inactive
KB-3-1
  max response: -1.65%
NIH3T3
  outcome: inactive
HACAT [2]
  outcome: inactive
MCC-13
  outcome: inactive
MCC-26
  outcome: inactive
MKL-1
  outcome: inactive

## O=S1(=O)OC(c2ccc(O)cc2)(c2ccc(O)cc2)c2ccccc21
P94_40
  Potency: inactive
PAD
  Potency: inactive
PC15
  Potency: inactive
PC26
  Potency: inactive
PC49
  Potency: inactive
SC27B
  Potency: inactive
TAB109
  Potency: inactive
TAB113
  Potency: inactive
TAB165
  Potency: inactive
W2
  Potency: inactive
CRL-7250
  outcome: inactive
HEK293
  max response: -9.72%
HaCat [1]
  outcome: inactive
KB-3-1
  max response: 15.7%
NIH3T3
  outcome: inactive
HACAT [2]
  outcome: inactive
MCC-13
  outcome: inactive
MCC-26
  outcome: inactive
MKL-1
  outcome: inactive

## CCCCCC(N)=O
P94_40
  Potency: inactive
PAD
  Potency: inactive
PC15
  Potency: inactive
PC26
  Potency: inactive
PC49
  Potency: inactive
SC27B
  Potency: inactive
TAB109
  Potency: inactive
TAB113
  Potency: inactive
TAB165
  Potency: inactive
W2
  Potency: inactive
CRL-7250
  outcome: inactive
HEK293
  max response: -2.09%
HaCat [1]
  outcome: inactive
KB-3-1
  max response: -2.56%
NIH3T3
  outcome: inactive
HACAT [2]
  outcome: inactive
MCC-13
  outcome: inactive
MCC-26
  outcome: inactive
MKL-1
  outcome: inactive

## NC(=O)[C@@H]1CSSCCC(=O)N[C@@H](CCCCN=C(N)N)C(=O)NCC(=O)N[C@@H](CC(=O)O)C(=O)N[C@@H](Cc2c[nH]c3ccccc23)C(=O)N2CCC[C@H]2C(=O)N1 ([Mpa][hArg]GDWPC-NH2; disulfide 1-7)
P94_40
  Potency: inactive
PAD
  Potency: inactive
PC15
  Potency: inactive
PC26
  Potency: inactive
PC49
  Potency: inactive
SC27B
  Potency: inactive
TAB109
  Potency: inactive
TAB113
  Potency: inactive
TAB165
  Potency: inactive
W2
  Potency: inactive
CRL-7250
  outcome: inactive
HEK293
  max response: -7.03%
HaCat [1]
  outcome: inactive
KB-3-1
  max response: 3.01%
NIH3T3
  max response: -4.92%
HACAT [2]
  outcome: inactive
MCC-13
  outcome: inactive
MCC-26
  outcome: inactive
MKL-1
  outcome: inactive

## CC(=O)OC[C@H]1O[C@@](COC(C)=O)(O[C@H]2O[C@H](COC(C)=O)[C@@H](OC(C)=O)[C@H](OC(C)=O)[C@H]2OC(C)=O)[C@@H](OC(C)=O)[C@@H]1OC(C)=O
P94_40
  Potency: 2.82 µM (active)
PC15
  Potency: inactive
PC26
  Potency: inactive
PC49
  Potency: inactive
W2
  Potency: inactive
CRL-7250
  max response: 4.32%
HEK293
  max response: -4.41%
HaCat [1]
  outcome: inactive
KB-3-1
  max response: 2.32%
NIH3T3
  max response: 2.21%
HACAT [2]
  outcome: inactive
MCC-13
  outcome: inactive
MCC-26
  outcome: inactive
MKL-1
  outcome: inactive

## C[C@@H]1CCC[C@H](C)N1
P94_40
  Potency: inactive
PAD
  Potency: inactive
PC15
  Potency: inactive
PC26
  Potency: inactive
PC49
  Potency: inactive
SC27B
  Potency: inactive
TAB109
  Potency: inactive
TAB165
  Potency: inactive
W2
  Potency: inactive
CRL-7250
  max response: 0.393%
HEK293
  max response: -9.02%
HaCat [1]
  outcome: inactive
KB-3-1
  max response: -5.17%
NIH3T3
  max response: 4.6%
HACAT [2]
  outcome: inactive
MCC-13
  outcome: inactive
MCC-26
  outcome: inactive
MKL-1
  outcome: inactive

## O=C1c2ccccc2C(=O)C1c1ccc(Br)cc1
P94_40
  Potency: 10 µM (active)
PC15
  Potency: inactive
PC49
  Potency: inactive
SC27B
  Potency: inactive
TAB113
  Potency: 8.91 µM (active)
W2
  Potency: 4.78 µM (active)
CRL-7250
  max response: -1.25%
HEK293
  max response: -0.633%
HaCat [1]
  outcome: inactive
KB-3-1
  max response: -16.6%
NIH3T3
  max response: -1.29%
HACAT [2]
  outcome: inactive
MCC-13
  outcome: inactive
MCC-26
  outcome: inactive
MKL-1
  outcome: inactive

## Cc1ccc(S(=O)(=O)NC(=O)NC2CCCCC2)cc1
P94_40
  Potency: inactive
PAD
  Potency: inactive
PC15
  Potency: inactive
PC26
  Potency: inactive
PC49
  Potency: inactive
SC27B
  Potency: inactive
TAB109
  Potency: inactive
TAB113
  Potency: inactive
TAB165
  Potency: inactive
W2
  Potency: inactive
CRL-7250
  outcome: inactive
HEK293
  max response: 2.4%
HaCat [1]
  outcome: inactive
KB-3-1
  max response: 3.8%
NIH3T3
  max response: 0.0689%
HACAT [2]
  outcome: inactive
MCC-13
  outcome: inactive
MCC-26
  outcome: inactive
MKL-1
  outcome: inactive
